# Assay outcomes deposited in PubChem BioAssay by National Center for Advancing Translational Sciences (NCATS).
# Only some compounds are listed: those with a hit (about 3.1% of all), similar ones and a draw of the others.
# S16 F2sN tox: cytotoxicity in S16 Pmp22-F2sN Schwann cells | S16 Pmp22-F2sN Schwann cells viability, CellTiter-Glo, 24 h | Potency, µM (titrated, usually from 57.5 µM), for the others: at the top dose activity change, negative = cytotoxicity, usual class: cytotoxic | hit rate 0.48% among 43,000; further: nearly all actives have a fitted effect of over 65% in size
#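 S16 Pmp22-F2sN Schwann cells (500-1,000/well) in phenol-red-free DMEM with 10% FBS received 23 nL compound by pin tool for 24 h at 37 °C. Viability was then read as CellTiter-Glo luminescence after 15 min at room temperature.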
# p53null 32C kill: selectivity test: cytotoxicity in p53 null cells, permissive temperature | H1299-neo p53 null cells, ATP luminescence, 24 h, 32C | Potency, µM (doses to about 46.1 µM), for inactives: top-dose activity change, negative = cytotoxicity, usual class: cytotoxic | hit rate 0.62% among 55,000 | AID 903;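 further: 0% = DMSO only and -100% = full killing by 100 µM tamoxifen; nearly all actives have a fitted effect of over 55% in size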
#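 Cells lacking p53 (H1299-neo) are plated at 600 per well and allowed to settle overnight at 37C. Test compounds (up to 46 uM) are added and held 24 hours at 32C, then ATP is quantified by luminescence.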
# pS6 MEF inh: inhibitors of mTORC1 signaling in Tsc2-/- p53-/- MEF cells | Potency, µM (series often up to 38.3 µM), inactives show at the top dose activity change, negative = inhibition, most hits filed as inhibitors | Tsc2-/- p53-/- MEF, phospho-rpS6 immunofluorescence/PI, 24 h | hit rate 0.78% among 44,000;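 further: plate controls were DMSO for no effect and rapamycin for full effect; nearly all actives have a fitted effect of over 50% in size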
#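 Tsc2-/-, p53-/- MEFs (empty-vector stable line) in DMEM + 10% FBS were treated with compounds 24 h at 37 degree Celsius, fixed, and immunostained for phospho-rpS6 (Alexa-488) with propidium iodide counterstain. Laser-scanning cytometry gave % positive cells, normalized against 7.5 nM rapamycin and DMSO.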
# SKOV3 invasion: blocks SKOV3ip1 adhesion and invasion in omental model; Potency, µM (top dose mostly 45.8 µM), without a hit: at the top dose activity change, negative = inhibition, usual class: inhibitors; AID 1963576; hit rate 0.1% among 46,000; SKOV3ip1-GFP adhesion/invasion on 3D omental model, fluorescence;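 further: plate controls were DMSO wells for no effect and tomatine positive control wells for full effect; nearly all actives have a fitted effect of over 65% in size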
#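 Adhesion/invasion was scored as fixed GFP-labeled SKOV3ip1 cell counts (488/509 nm), normalized to DMSO and tomatine controls. Cancer cells in serum-free medium, with four compound doses (0.36-46 umol/L), sat 2 hr at RT then 16 hr at 37 C on a 48 hr fibroblast/mesothelial/ECM culture.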
# p53null 39C tox: selectivity test: cytotoxicity in p53 null cells, nonpermissive temperature; H1299 p53-null (neo) cells, 39C, ATPlite viability, 24 h; Potency, µM (highest dose often 46.1 µM), without a hit: top-dose activity, negative = cell killing, actives largely listed as cytotoxic; hit rate 0.97% among 55,000; AID 904;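 further: 0% = DMSO only and -100% = full killing by 100 µM tamoxifen; nearly all actives have a fitted effect of over 50% in size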
#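 H1299 lung cancer cells, p53-null (H1299-neo) or expressing p53 A138V (H1299-p53A138V), were plated overnight at 37C, then exposed to compounds at up to 46 uM for 24 hr at 39C. Viability was read by ATP-based luminescence.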
# PMP22 txn: modulators of PMP22 gene transcription in S16 Schwann cells | Potency, µM (doses to about 57.5 µM), for the others: at the top dose activity change, negative = inhibition, hits mostly inhibitors | S16 Pmp22-F2sN Schwann cells (luciferase reporters placed in the Pmp22 gene), FLuc/NLuc coincidence luminescence, 24 h | hit rate 2% among 43,000; active means clear falling dose curves in both reporters; inconclusive means both reporters move, but less clearly or upward; inactive means either reporter flat; the % is the NLuc reporter signal
#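 S16 Schwann cells carrying FLuc/NLuc coincidence reporter in the Pmp22 3' UTR treated with compound 24 h at 37C; FLuc then NLuc luminescence read sequentially by dual-luciferase reagents.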
# An asterisk follows results filed as active; i = inactive; u = inconclusive; x = not tested or not shown. Unless noted, the call rests on the fitted dose curve; in most records, active means well fitted curve in the direction sought with a large enough effect; inconclusive means small, poorly fitted or top-dose-only effect, or another doubt; inactive means no such curve, though single readings can be large; an effect the other way counts as inactive or inconclusive. Unless noted, on the % scale 0 is the no-effect control and ±100 the full control effect; potency means the concentration at half of the fitted maximal effect.
SMILES,S16 F2sN tox,p53null 32C kill,pS6 MEF inh,SKOV3 invasion,p53null 39C tox,PMP22 txn
Cc1ccc(C(=O)Nc2onc3c2CCCC3)cc1,-3%,6.3µM*,-8%,-11%,5µM*,-5%
Cc1ccc(NC(=O)CSc2[nH]c(=O)ncc2C)cc1,-2%,11µM*,3%,0%,13µM*,4%
O=C(Nc1ccc(NC(=O)c2cc3ccccc3o2)cc1)c1ccccc1,8%,10%,6%,i,10%,0%
CCOC(=O)c1ccc(NC(=O)c2nn(C)c3c2COc2ccccc2-3)cc1,-5%,6%,1%,0%,-2%,-6%
Cc1ccc(NC(=O)c2c(NC(=O)C(F)(F)F)sc3c2CCCCC3)cc1,u,u,11%,i,u,10µM*
COc1ccccc1-c1cc(C(=O)Nc2cc(Cl)ccc2O)no1,x,-4%,-29%,2%,-12%,x
C=CC[C@@H]1C=C(C)C[C@H](C)C[C@H](OC)[C@H]2O[C@@](O)(C(=O)C(=O)N3CCCC[C@H]3C(=O)O[C@H](C(C)=C[C@@H]3CC[C@H](O)[C@H](OC)C3)[C@@H](C)[C@@H](O)CC1=O)[C@@H](C)C[C@@H]2OC,x,x,x,0%,x,x
Fc1ccc(Nc2nc(Nc3ccc(F)cc3)nc(N3CCOCC3)n2)cc1,4%,-7%,2.1µM*,15%,-7%,-20%
O=C(NCCCN1CCN(c2ccc(F)cc2)CC1)Nc1ccc(Cl)cc1,u,-2%,u,i,u,u
COc1ccc(CNC(=O)c2ccc3c(c2)N=C(C)c2c(C)ccc(C)c2S3)cc1,15%,23%,1%,-1%,52%,u
CCCCN(CC)CCNC(=O)c1cc2c(-c3ccc(Cl)cc3)nn(C)c2s1,u,u,u,u,16µM*,u
Cc1ccc(N(C)C(CNS(=O)(=O)c2ccccc2)c2ccccc2)cc1 (configuration not stated),-5%,25%,-12%,-8%,14µM*,u
O=C(/C=C/Nc1ccccc1F)c1cccs1,x,11µM*,x,x,x,x
O=C(Nc1ccc2nn(-c3ccccc3)nc2c1)c1ccco1,x,-25%,x,x,-29%,x
COc1ccc2oc(=O)c(-c3nc4ccc(C)cc4[nH]3)cc2c1,-29%,-12%,-5%,6%,-20%,u
Cc1cc(Nc2ccc(Cl)cc2C)nc(-n2nc(C)cc2C)n1,5.6µM*,-13%,0%,-9%,-7%,7µM*
CC(C)c1ccc(NC(=O)c2cnc3sc(N4CCCC4)nn3c2=O)cc1,3%,-11%,-15%,17%,-25%,-2%
CN1CCc2c(n(Cc3ccc(C(=O)NO)cc3)c3ccccc23)C1,x,x,x,-8%,x,x
Cc1ccccc1Oc1nc2ccccn2c(=O)c1/C=C(\C#N)c1nc2ccccc2[nH]1,5%,2%,9.3µM*,19%,-13%,20%
Cc1ccc(Cl)cc1N1CCN(C(=O)C2CCN(Cc3nc(-c4cccc(Cl)c4)oc3C)CC2)CC1,u,0%,2%,-6%,25µM*,u
CC(=O)N1CCN(c2ccc(OCc3nn(C)c(C)c3-c3cccc4c(CCCOc5cc(C)c(Cl)c(C)c5)c(C(=O)O)n(Cc5cccnc5)c34)cc2)CC1,x,x,x,19%,x,x
COc1ccc(-c2nc3ccc(C4=NNC(=O)CC4C)cc3[nH]2)cc1 (configuration not stated),x,x,x,13%,x,x
O=C(N/N=C/c1sc2ccccc2c1O)c1ccccc1,x,7.1µM*,x,x,x,x
